# ELG1 genotoxic – induces genotoxicity in HEK293T cells with luciferase-tagged ELG1; AID 504466; Potency, µM (highest dose often 46 µM), without a hit: top-dose activity change, positive = activation, hits mostly activators; HEK293T ELG1-luciferase reporter, luminescence, 16 h; hit rate 1.3% among 330,000; further: % of control where 0% means no effect; nearly all actives have a fitted effect of over 60% in size
#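 Step 1: seed 2,000 HEK293T ELG1-luciferase cells per well. Step 2: add compound or DMSO, incubate 16 hr at 37 °C. Step 3: ONE-Glo, 30 min at room temperature, read luminescence.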
# NPC1 promoter act – activates the NPC1 promoter. Potency, µM (top dose mostly 9.22 µM), for the others: top-dose activation, hits mostly activators. hit rate 2.4% among 320,000. Huh7 NPC1 promoter luciferase reporter, 24 h; further: % of control where 0% means no effect; nearly all actives have a fitted effect of over 60% in size
#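 Luminescence read-out of NPC1 promoter-driven luciferase in stably transfected Huh7 cells; compounds delivered in DMSO and left 24 h at 37C, 5% CO2, qHTS titration format.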
# Luc counter – Kinase-Glo luciferase inhibition (counter-screen) | Q27757 | AID 1379 | hit rate 0.28% among 200,000 | Kinase-Glo luciferase, ATP luminescence, 8 min | Potency, µM (titrated, usually from 38.3 µM), for inactives: at the top dose activity change, negative = inhibition, actives largely listed as inhibitors; further: on the % scale 0 is the no-effect control and ±100 the full control effect; nearly all actives have a fitted effect of over 60% in size
#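 Inhibition of Kinase-Glo luciferase light generation was assessed at 10 uM ATP in pH 7.2 imidazole buffer, with luminescence measured after eight minutes at ambient temperature.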
# SMN2 splice enh – enhancers of SMN2 splice variant expression; hit rate 2.8% among 210,000; Potency, µM (highest dose often 46.1 µM), for the others: top-dose activity change, positive = activation, usual class: activators; AID 1458; HEK293 SMN2-luciferase splicing reporter, luminescence, 30-36 h; further: % of control where 0% means no effect; nearly all actives have a fitted effect of over 55% in size
#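 HEK293 cells carry an SMN2 […]–luciferase reporter in which exon 7 inclusion puts luciferase in frame. Cells were plated 10-12 h before compound addition, then incubated 30-36 h at 37C. ONE-Glo luminescence was read; sodium butyrate at 4.5 mM final served as control.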
# FLuc counter – firefly luciferase modulation, counter-screen for miR-21 project; purified FLuc, Km substrates, luminescence inhibition; Potency, µM (highest dose often 57.5 µM), for inactives: at the top dose activity change, negative = inhibition, actives largely listed as inhibitors; hit rate 6.9% among 360,000;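 further: plate controls were vehicle for no effect and reference inhibitor for full effect; nearly all actives have a fitted effect of over 55% in size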
# Target sequence (P08659 whole entry, looked up): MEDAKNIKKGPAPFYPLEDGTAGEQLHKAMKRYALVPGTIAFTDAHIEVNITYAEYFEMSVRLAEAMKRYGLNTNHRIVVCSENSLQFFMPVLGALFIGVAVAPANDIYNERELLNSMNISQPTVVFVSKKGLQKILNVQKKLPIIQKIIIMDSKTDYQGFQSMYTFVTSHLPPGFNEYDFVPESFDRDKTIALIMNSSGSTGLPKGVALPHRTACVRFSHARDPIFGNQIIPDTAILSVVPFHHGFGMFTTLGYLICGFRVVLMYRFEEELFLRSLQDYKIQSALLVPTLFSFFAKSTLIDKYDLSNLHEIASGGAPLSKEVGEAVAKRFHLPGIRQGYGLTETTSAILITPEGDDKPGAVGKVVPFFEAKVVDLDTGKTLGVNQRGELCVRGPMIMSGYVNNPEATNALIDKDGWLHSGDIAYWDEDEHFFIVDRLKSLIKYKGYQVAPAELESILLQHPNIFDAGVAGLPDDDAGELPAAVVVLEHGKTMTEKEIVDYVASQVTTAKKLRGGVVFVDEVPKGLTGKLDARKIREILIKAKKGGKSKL
#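 Purified P. pyralis luciferase (10nM final) with 10uM D-luciferin and 10uM ATP (Km levels) in 50mM Tris acetate pH 7.5, 10mM Mg acetate, 0.01% Tween-20, 0.05% BSA; qHTS 6-point titration, ~60 µM downward; luminescence read.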
# Rab9 prom act – activators of Rab9 promoter. Huh7 Rab9 promoter-luciferase reporter, luminescence, 24 h. Potency, µM (titrated, usually from 9.22 µM), inactives show at the top dose activation, negative = inhibition, actives largely listed as activators. hit rate 2.8% among 320,000; further: % of control where 0% means no effect; nearly all actives have a fitted effect of over 60% in size
#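 Quantitative HTS format; Huh7 Rab9-luciferase reporter cells (1500/well) receive compound 2 h post-plating, incubate 24 h at 37 °C, then get luciferase reagent for 10 min before luminescence reading.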
# * hit, by the source's call; ? = inconclusive; · = not tested or not shown; [ ] = dose if it differs, or a comment. Only some compounds are listed: those with a hit (about 7.5% of all), similar ones and a draw of the others. The call rests on the fitted dose curve; in most records, active means well fitted curve in the direction sought with a large enough effect; inconclusive means small, poorly fitted or top-dose-only effect, or another doubt; inactive means no such curve, though single readings can be large; an effect the other way counts as inactive or inconclusive. Potency means the concentration at half of the fitted maximal effect.
SMILES,ELG1 genotoxic,NPC1 promoter act,Luc counter,SMN2 splice enh,FLuc counter,Rab9 prom act
CCc1cccc(NC(=O)CC2Oc3ccc(C)cc3NC2=O)c1 (stereo not given),·,·,·,16.5%,-3.2%,·
COc1ccccc1-n1c(SCc2cc(=O)oc3cc(O)ccc23)nc2ccccc2c1=O,0.3%,2.4%,-0.3%,22.9%,?,-2.7%
Cc1cc(Br)ccc1SCC(=O)N1CCN(S(=O)(=O)c2ccccc2)CC1,16.4µM*,?,·,·,13.5µM*,?
Cc1cc(C)c(NN=c2c(=O)c3ccccc3c2=O)c(C)c1,?,2.82µM*,-4.1%,12.6µM*,0.953µM*,1.78µM*
Cc1cccc(NC(=O)/C=C/c2ccc(Cl)cc2)n1,1.0%,3.98µM*,-9.1%,3.55µM*,1.07µM*,2.24µM*
O=C(O)c1cccc(Cl)c1Cl,·,·,·,-2.0%,·,·
COc1ccccc1C(=O)NNC(=O)c1ccc(Br)cc1,8.2%,19.5%,·,·,13.5µM*,5.5%
Cc1csc(NC(=O)c2nn(C)c(C)c2[N+](=O)[O-])n1,10.0%,1.9%,-8.2%,40.4%,?,19.5%
CCOCCCNC(=O)C1CCN(c2cc(C)nc3c(-c4ccc(Cl)cc4)c(C)nn23)CC1,·,·,·,11.0%,-0.1%,·
COc1ccc(-c2nnc(-c3cc4c(ccc5ccccc54)oc3=O)o2)cc1,0.6%,-0.8%,-7.4%,-14.6%,3.9%,5.9%
COc1ccc(-c2cc(C(=O)Nc3cc(C)ccc3O)no2)cc1,20.6µM*,?,·,·,-8.1%,19.5%
O=C(O)c1cccc(NC(=O)c2cn(-c3ccccc3)nc2-c2ccc(F)cc2)c1,8.5%,-4.3%,·,·,4.78µM*,22.0%
COc1cccc(Oc2nc3c(c(=O)n(Cc4ccccc4Cl)c(=O)n3C)n2C)c1,·,·,·,-4.2%,0.9%,·
COc1cccc(-c2nc3ccc(O)cc3c(=O)o2)c1,1.5%,-2.7%,4.0%,-10.4%,4.78µM*,2.3%
OC1(c2cccc(C(F)(F)F)c2)CCN(c2ccc(-c3ccccc3)nn2)CC1,14.3%,3.16µM*,-2.3%,?,-19.1%,1.41µM*
Cc1ccc(CNC(=O)NC23CC4CC(CC(C4)C2)C3)cc1,-1.7%,-0.9%,-0.3%,-20.5%,-0.7%,-3.5%
COc1ccccc1C(=O)Nc1ccc(-c2nc3ccccc3s2)c(C)c1,·,·,·,·,3.79µM*,·
Cn1ccc(C(=O)Nc2sc3c(c2C(N)=O)CCCCC3)n1,0.461µM*,1µM*,·,·,0.601µM*,0.501µM*
O=C(NNC(=O)c1cc2cc(Br)ccc2oc1=O)c1ccc(O)cc1,-1.3%,-3.7%,-1.0%,-4.2%,-17.1%,-2.0%
COC(=O)C1C(=O)C=C(Nc2ccc(F)cc2F)CC1c1ccccc1 (stereo not given),7.4%,15.2%,0.8%,-5.8%[1.84 µM],-17.0%,17.2%
CC(=O)Nc1ccc(NC(=O)c2ccccc2CCc2ccccc2)cc1,-6.0%,0.5%,1.2%,31.6µM*,-1.8%,-4.1%
Cc1cccc(C(=O)NC2CCN(CC(=O)Nc3ccc4c(c3)OCO4)CC2)c1,0.5%,-0.2%,-0.5%,·,3.8%,-20.4%
c1cncc(-c2nc(-c3ccc4c(c3)OCO4)cs2)c1,?,2.82µM*,-3.5%,·,4.78µM*,1.58µM*
CC(C)(C)n1ncc2c(=O)n(CC(=O)NCc3ccco3)cnc21,?,3.16µM*,-7.3%,12.6µM*,?,3.16µM*
Nc1nnc(-c2cc3c(ccc4ccccc43)oc2=O)s1,4.4%,-0.5%,-0.7%,-11.5%,-9.1%,?
SMILES,ELG1 genotoxic,NPC1 promoter act,Luc counter,SMN2 splice enh,FLuc counter,Rab9 prom act
COc1ccc(/C=N/Nc2ncnc(Cl)c2N)cc1OC,10.3%,2.3%,-2.1%,23.1%,21.3µM*,1.9%
CSc1ccccc1NC(=O)C(=O)c1c[nH]c2ccccc12,12.3%,25.8%,-0.3%,?,15.1µM*,?
Cc1ccc2nc(-c3cccnc3)c(Nc3ccccc3C)n2c1,-9.8%,1.0%,6.8%,-3.8%,-1.1%,-10.5%
CN(C)CCCNS(=O)(=O)c1cc(Cl)ccc1Cl,18.4µM*,-1.3%,-0.7%,10.6%,6.2%,16.9%
CCOC(=O)c1sc(-c2ccc(OC)cc2)cc1NC(C)=O,3.9%,25.7%,-1.5%,15.8µM*,-15.4%,21.9%
CC(C)Cc1cc(C(=O)Nc2cc(Cl)ccc2Cl)no1,29.8%,16.3%,1.1%,5.6%,?,20.5%
COc1ccc(N2CCN(Cc3nc(-c4ccccc4)no3)CC2)cc1,0.0%,-3.8%,-1.0%,·,-4.6%,-0.6%
O=C(NC(CC(=O)N1CCCC(C(F)(F)F)C1)c1ccccc1)c1ccccc1Cl (stereo not given),-8.6%,-1.4%,·,·,1.6%,2.2%
COc1ccc(-c2nc3ccccc3s2)cc1NC(=O)c1ccccc1OC,·,·,·,?,10.7µM*,·
CCc1nc(SCC(=O)NCCc2ccccc2)c2oc3ccccc3c2n1,-4.9%,-3.3%,-3.7%,-15.5%,-19.4%,4.3%
Cn1c(CNC2CCCCC2)nc2ccccc21,-1.4%,1.0%,-3.4%,0.4%,3.6%,-2.2%
O=C1COc2ccc(C(=O)COC(=O)c3ccco3)cc2N1,0.6%,0.2%,·,·,12µM*,-1.0%
Cc1ccc(-c2cc(C(=O)Nc3cccc(S(=O)(=O)N(C)C)c3)c3ccccc3n2)o1,-9.1%,-6.2%,·,·,9.53µM*,15.8%
CCCc1ccc(-c2ccc(-c3noc(-c4ccncc4)n3)cc2)nc1,-3.1%,-8.7%,·,·,?,-7.5%
Brc1ccc(-c2noc(CCc3ccccc3)n2)o1,15.4%,19.0%,2.6%,18.1%,23.9µM*,19.5%
Cc1cccc(N2CCN(C(=O)Cn3nc(C)c4sc5ccccc5c4c3=O)CC2C)c1 (stereo not given),·,·,·,·,-0.4%,·
COc1ccc(OC)c(C2C(C(=O)Nc3ccccc3OC)=C(C)Nc3c(C(=O)Nc4ccc(F)cc4)cnn32)c1 (stereo not given),·,·,·,·,1.8%,·
CCCCC(CC)CNC(=O)CCCCCn1c(=O)[nH]c2ccsc2c1=O (stereo not given),·,·,·,1.3%,-2.1%,·
CC(=O)OC(C(=O)Nc1nccs1)c1ccccc1 (stereo not given),-6.4%,-1.0%,·,·,0.5%,8.5%
CC(=O)Nc1cccc(-c2cc(C)c3cc4c(cc3n2)OCO4)c1,?,?,·,·,8.49µM*,29.7%
CSc1ncccc1C(=O)OCc1ccccc1,?,19.9%,-5.5%,0.7%,19µM*,?
O=C(Nc1nc(-c2ccccn2)cs1)C1CCCC1,0.1%,28.5%,-0.2%,29.8%,23.9µM*,?
CCOCCCNC(=O)c1ccc(OC)cc1,?,13.8%,0.3%,28.2µM*,2.8%[2.3 µM],28.7%
C/C(=N\NC(=O)c1c[nH]c2ccccc12)c1ccc(C)s1,?,3.16µM*,·,·,?,?
COc1cc2c(cc1C(F)(F)F)N(C(=O)Nc1cc(F)cc(-c3cccnc3)c1)CC2,·,·,-3.8%,-18.4%,·,·
O=C(Nc1ccccc1)Nc1nc(-c2ccc(F)cc2)cs1,1.8%,-4.3%,-0.5%,-24.7%,-1.3%,5.6%
CCCOc1ccc(CNC(=O)CN2C(=O)c3cccnc3Oc3ccc(C)cc32)cc1,·,·,·,·,-11.4%,·

# Assay outcomes deposited in PubChem by National Center for Advancing Translational Sciences (NCATS).
